PubChem BioAssay
Calls of active or inactive are those of the source.

Columns and labels:
[1] = A549 cell viability effects, profiling panel, calcein-AM fluorescence, 48 h, basal (AID 1162); conditions: higher = more signal
[2] = adipocyte viability effects, profiling panel, cell-based, 3T3-L1 adipocytes, calcein-AM fluorescence, 48 h, basal (AID 1163); conditions: 3T3-L1 adipocytes viability, higher = more signal
[3] = HepG2 cell viability effects, profiling panel, calcein-AM fluorescence, 48 h, basal (AID 1164); conditions: higher = more signal
[4] = MM1S cell viability effects, profiling panel, calcein-AM fluorescence, 48 h, basal (AID 1165); conditions: higher = more signal;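 also: viability of MM1S multiple myeloma cells under basal unstimulated conditions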
[5] = basal RPMI8226 viability, no added stimulus, profiling panel, cell-based, calcein-AM fluorescence, 48 h, PK04 Diversity Set (AID 1166); conditions: RPMI8226 myeloma viability, higher = more signal;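 also: cells grown under basal conditions without added stimulus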
[6] = basal HepG2 mitochondrial membrane potential changes, profiling panel, cell-based, JC-1 fluorescence, 24 h, 100 nL compound (AID 1167); conditions: higher = more signal
[7] = basal 3T3-L1 adipocyte mitochondrial potential changes, profiling panel, cell-based, JC-1 fluorescence, 3T3-L1 adipocytes, 24 h, 100 nL compound (AID 1168); conditions: JC-1 mitochondrial fluorescence, higher = more signal, called active from +8 up or from −8 down
[8] = basal RPMI8226 mitochondrial membrane potential changes, profiling panel, cell-based, JC-1 fluorescence, 24 h, 100 nL compound (AID 1169); conditions: RPMI8226 myeloma, JC-1 mitochondrial potential fluorescence, higher = more signal
[9] = basal MM1S mitochondrial membrane potential changes, profiling panel, cell-based, JC-1 fluorescence, 24 h, 100 nL compound (AID 1170); conditions: higher = more signal
[10] = A549 lung cancer cell viability effects, profiling panel, resazurin fluorescence, 24 h, PK04 Diversity Set (AID 1171); conditions: higher = more signal, called active from +8 up or from −8 down
Also: test concentration not given here.

SMILES | z-score [1] | z-score [2] | z-score [3] | z-score [4] | z-score [5] | z-score [6] | z-score [7] | z-score [8] | z-score [9] | z-score [10]
Cn1cccc1C(O)C1C=CC2C(=O)N(c3ccccc3)C(=O)C2N1Nc1ccccc1 (stereo not given) | -0.514 | -1.86 | 0.316 | -0.615 | -0.244 | -1.3 | -0.96 (inactive) | -0.509 | -1.32 | -0.386 (inactive)
C=CCNC(=O)[C@@H]1[C@H]2C(=O)O[C@H](c3ccccc3)[C@H](c3ccccc3)N2[C@H](c2ccc(O)cc2)[C@@]12C(=O)N(C(=O)OCCOC)c1ccc(C#CC3=CCCCC3)cc12 | 0.145 | 0.725 | 0.423 | -2.13 | -3.66 | -1.9 | 0.889 (inactive) | -0.825 | -0.627 | -0.966 (inactive)
COC(=O)[C@@]1(Cc2ccc(F)cc2)[C@H]2c3cc(C(=O)N(C)C)n(CCc4ccc(OC)c(Br)c4)c3C[C@H]2CN1C(=O)c1ccccc1 | -2.25 | 0.0834 | -1.42 | -3.29 | -4.63 | -1.68 | -0.662 (inactive) | -0.812 | -2.89 | -2.93 (inactive)
CCCC#C[Si](O[C@H](CC)c1cn([C@H](C)c2ccccc2)nn1)(C(C)C)C(C)C | 1.18 | -0.374 | 0.9 | -1.32 | -1.74 | 0.621 | 0.698 (inactive) | -0.0539 | -0.0359 | 0.61 (inactive)
CCOC(=O)C[C@H]1[C@H](OC(=O)c2ccc(C(=O)c3ccccc3)cc2)[C@@H](NC(=O)c2ccc(-c3ccccc3)cc2)c2cc(OCCCO)ccc2N1C(=O)Cc1ccc(OC)cc1 | -0.61 | 0.122 | -0.461 | 0.727 | -0.205 | 1.57 | -0.0721 (inactive) | -0.807 | -0.551 | -0.131 (inactive)
COCCOC(=O)N1C(=O)[C@@]2(c3cc(C#CC4(O)CCCCCC4)ccc31)[C@H](C(=O)Nc1nc3ccccc3s1)[C@H]1C(=O)O[C@H](c3ccccc3)[C@H](c3ccccc3)N1[C@@H]2c1ccc(O)cc1 | 0.638 | -0.457 | 0.74 | -0.227 | -2.46 | -3.17 | -0.421 (inactive) | -0.897 | -0.897 | -0.436 (inactive)
COc1ccc(CCNC(=O)[C@@]2(Sc3ccc(C)cc3)CC(=O)N(Cc3ccccc3C(F)(F)F)[C@@H]2c2ccc(CO)cc2I)cc1 | 0.751 | -0.178 | -0.253 | -2.41 | -2.36 | -1.03 | -0.322 (inactive) | -0.714 | -0.841 | 0.956 (inactive)
[N-]=[N+]=NCc1ccccc1[C@H]1OC(c2ccc(OCCCO)cc2)=N[C@@]1(Cc1ccccc1N=[N+]=[N-])C(=O)NCC(O)CO (stereo not given in full) | -0.471 | 0.517 | -0.353 | -3.22 | -3.36 | -0.504 | -0.618 (inactive) | -0.962 | -0.934 | 0.286 (inactive)
COCCOC(=O)N1C(=O)[C@@]2(c3cc(C#CC4(O)CCCCCC4)ccc31)[C@H](C(=O)N1CCc3cc(OC)c(OC)cc3C1)[C@H]1C(=O)O[C@H](c3ccccc3)[C@H](c3ccccc3)N1[C@@H]2c1ccc(OCCO)cc1 | -0.111 | 0.172 | -0.653 | -1.83 | -0.468 | -0.32 | 0.354 (inactive) | -0.542 | -1.39 | -0.317 (inactive)
C=CCNC(=O)[C@@H]1[C@H]2C(=O)O[C@H](c3ccccc3)[C@H](c3ccccc3)N2[C@H](c2ccccc2OCCO)[C@@]12C(=O)Nc1ccc(C#CCC(C(=O)OC)C(=O)OC)cc12 | -0.423 | -0.695 | -0.852 | -3.28 | -4.17 | -1.4 | 2.37 (inactive) | -0.941 | -1.96 | -1.3 (inactive)
CN(C)C(=O)[C@@]1(Cc2ccccc2CN=[N+]=[N-])N=C(c2ccc(OCCCO)cc2)O[C@H]1c1ccccc1N=[N+]=[N-] | -1.63 | 2 | -2.15 | -3.03 | -3.98 | 0.129 | -0.052 (inactive) | -1.08 | -0.796 | -2.09 (inactive)
CCCCCC1=C2CNC(C)(C(=O)OC)C=C2C(C)C1=O (stereo not given) | -1.23 | -0.0708 | -1.29 | -0.865 | -0.467 | -1.71 | -1.22 (inactive) | 0.782 | -0.362 | -0.722 (inactive)
CC(c1ccccc1)C(O)C1C=CC2C(=O)N(C)C(=O)C2N1Nc1ccccc1 (stereo not given) | -0.227 | -0.856 | 0.36 | -2.65 | -0.435 | -0.624 | -0.83 (inactive) | 0.446 | -0.527 | -0.183 (inactive)
